Assay outcomes: PubChem, National Center for Advancing Translational Sciences (NCATS)
Nrf2 block = Nrf2 pathway inhibition; A549 ARE-Fluc reporter, luciferase luminescence, 18-24 h; Potency, µM (top dose mostly 46 µM), inactives show at the highest dose activity change, negative = inhibition, most hits filed as inhibitors; 360,000 tested, 2.1% active; note: potency is the fitted concentration of half-maximal effect; % is set by controls: 0 for no effect and ±100 for the full control effect; nearly all actives have a fitted effect of over 60% in size
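Concentration-response testing used A549 ARE_Fluc cells at 5000 cells/well. Following an 18-24 h compound incubation, viability was read by fluorescence (Ex 405/Em 525) and luciferase output by luminescence.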
BRCA1 expr up = BRCA1 expression activation; MCF7-BRCA1-FFLuc reporter, luminescence, 48 h; response scale: scaled: vehicle 0%, 10 µM genistein 100%; Potency, µM (highest dose often 46.1 µM), without a hit: top-dose activation, hits mostly activators; 380,000 tested, 1.1% active; AID 624202; note: potency is the fitted concentration of half-maximal effect; nearly all actives have a fitted effect of over 80% in size
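Compounds are tested at multiple concentrations on MCF7 BRCA1-luciferase reporter cells seeded at 2000 per well; after 48 h, a single luminescence end-point is taken and curves fitted to the normalized data.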
p53 reactivation = restores transcriptional activity of mutant p53; H1299 p53-A138V BP100-luciferase reporter, luminescence, 24 h; Potency, µM (titrated, usually from 92.2 µM), for inactives: top-dose activity change, positive = activation, actives largely listed as activators; 320,000 tested, 0.063% active; note: potency is the fitted concentration of half-maximal effect; % of control where 0% means no effect; nearly all actives have a fitted effect of over 45% in size
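p53-null H1299 cells stably carrying temperature-sensitive p53-A138V and a BP100-luciferase reporter were pinned with compounds (4-point, 1:5 series) and held 24 hrs at 37 deg C. Luminescence was read 10 min after detection reagent.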
A549 viability = A549 cytotoxicity, counter-screen for Nrf2 inhibitors | A549 ARE-Fluc cells, CellTiter-Fluor viability, 18-24 h | Potency, µM (titrated, usually from 46 µM), inactives show top-dose activity change, negative = cytotoxicity, actives largely listed as inhibitors | 390,000 tested, 0.16% active; note: potency is the fitted concentration of half-maximal effect; % is set by controls: 0 for no effect and ±100 for the full control effect
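A549 ARE_Fluc cells in 5% FBS OPTI-MEM were exposed to compounds in concentration-response for 18-24 h at 37 deg C. Viability was read by CellTiter-Fluor fluorescence (Ex 405/Em 525) after 30 min, before the luciferase read.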
Nrf2 ARE act = Nrf2 pathway activation | AREc32 ARE-luciferase reporter (MCF7-derived line), luminescence, 24 h | Potency, µM (doses to about 46.1 µM), for the others: at the highest dose activation, most hits filed as activators | 410,000 tested, 0.31% active | AID 624171; note: potency is the fitted concentration of half-maximal effect; % of control where 0% means no effect; nearly all actives have a fitted effect of over 65% in size
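Luciferase luminescence (Steady-Glo, 30 min at room temperature) served as the read-out of ARE activation in AREc32 cells treated with compounds for 24 hr at 37 deg C.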
IL2 activator = IL-2 activation. IL-2 activation reporter assay, cell-based qHTS; stimulated with anti-CD3/CD4/CD28 beads; in transgenic mouse T cells. activation, % (series mostly up to about 46 µM). 360,000 tested, 0.065% active. AID 652025; in the data active = activation above about 50%; inconclusive = mostly about 30% to 49%; note: 0% is about no effect
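Screening format: compound pinned onto unstimulated transgenic mouse T cells, 60 min incubation, then anti-CD3/anti-CD4/anti-CD28 bead stimulation for 18 hours at 37 degrees C, followed by EGFP and DsRed detection.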
The depositor's hits bear a star; u = inconclusive; x = not tested or not shown; ! = not confirmed by another sample; [ ] = remark or other dose. This is a sample that favours compounds with a hit; in the whole collection about 3.2% have one here. Unless noted, calls come from the whole dose curve; as a rule, active = well fitted curve in the direction sought with a large enough effect; inconclusive = small, poorly fitted or top-dose-only effect, or another doubt; inactive = no such curve, though single readings can be large; an effect the other way counts as inactive or inconclusive.

SMILES | Nrf2 block | BRCA1 expr up | p53 reactivation | A549 viability | Nrf2 ARE act | IL2 activator
Cc1ccccc1CS(=O)(=O)c1snnc1C | u | 1% | -4% | x | 10% | 2
O=C(COCc1cc(-c2ccc3c(c2)OCO3)on1)Nc1cc(C(F)(F)F)ccc1Cl | u | x | x | 0% | 0% | x
CCN(CC)c1ccc(-c2nnc(SCC(=O)NCc3ccco3)n2CC)cc1 | x | 3% | x | x | x | x
COc1ccc(NC(=O)c2cn(-c3ccccc3)nc2-c2ccncc2)cc1 | 12% | -16% | -4% | -2% | 2%[9.22 µM] | -3
CC[n+]1c(/C=C/c2c[nH]c3ccccc23)ccc2cc(C)ccc21 | u | -56% | 0% | u | -1% | 68*
Cc1ccc(C(=O)Nc2ccc(N3CCCC3)cc2)cc1 | 11% | 49% | 16% | 2% | 4% | 3
COCCOC(=O)c1[nH]c2c(c1C)C(=O)CC(c1cc(OC)c(OC)c(OC)c1)C2 (centres undefined) | u | -46% | -7% | -3% | 3% | -1
Clc1ccc(-c2nnc(-c3cccnc3)o2)cc1 | 27% | 7.9µM* | x | 0% | 23% | 0
Cc1ccc(CNC(=O)c2nc(S(=O)(=O)Cc3ccc(C)cc3)ncc2Cl)cc1 | 12µM* | x | x | -20% | 10% | x
Cc1ncc(CO)c(/C=N/Nc2ccc(C(F)(F)F)cn2)c1O | 10µM* | -77% | u | u | -1% | 2
COc1ccc(-c2cn(Cc3ccc(C(N)=O)cc3)c(-c3ccncc3)n2)cc1 | u | 4.5µM* | u | 13% | 5% | 0
O=S(=O)(c1ccc2c(c1)OCCO2)N1CCN(S(=O)(=O)c2cc(F)c(Br)cc2F)CC1 | -1% | x | x | 2% | x | x
COc1ccc(S(=O)(=O)n2ccc(-c3ccc4c(c3)CCC(C)(C)O4)n2)cc1 | 13µM* | 17% | 18% | 0% | 0% | -3
O=C1Nc2ccccc2-n2nnnc2C1N1CCc2ccccc2C1 (centres undefined) | x | x | x | x | x | 0
Cc1cc(C(=O)Nc2ccc(N3CCCC3)c(Cl)c2)ccc1[N+](=O)[O-] | u | 10µM* | 11% | -11% | 5% | -4
CN(C)c1oc(/C=C/c2ccccc2)nc1C#N | u | 48% | u | u | 7.9µM* | -2
C/C(=N\NC(=O)C(C)Oc1ccc([N+](=O)[O-])cc1)c1ccccn1 (centres undefined) | 6.5µM* | -92% | 2% | u | 23% | -1
CCOC(=O)c1ccc(N2Cc3ccccc3C2=NC(=O)c2cccs2)cc1 | 9% | 10µM* | u | 1% | 3% | 4
Cc1cccc(C(=O)Nc2ccc3nc(SCC(=O)N4CCCC4)sc3c2)c1 | 18µM* | x | x | -19% | 6% | x
O=C(COc1ccc(Cl)cc1Cl)Nc1ccc(-c2ccc(N3CCOCC3)nn2)cc1 | 1% | 86% | 7% | 1% | 0% | -1
N#CC(c1cccc(Cl)c1)c1ccc2c(C(F)(F)F)cc(C(F)(F)F)nc2n1 (centres undefined) | x | -91% | x | 6.5µM* | 16% | -1
Cc1nc(N)sc1N=Nc1ccccc1C(F)(F)F | u | 7.1µM* | u | -24% | 3% | 0
Oc1ccccc1-c1nc(NCc2cccnc2)c2ccccc2n1 | 12µM* | -56% | -3% | u | -2% | -2
CCN(CC)Cc1c(O)ccc2cc(-c3nc4ccccc4n3C)c(=O)oc12 | u | 11µM* | 5% | u | 1% | -5
COc1ccc(C(=O)Nc2ccc3c(c2)CCCN3C(=O)c2cccs2)c(OC)c1 | -1% | -20% | -13% | -4% | 0% | -1
SMILES | Nrf2 block | BRCA1 expr up | p53 reactivation | A549 viability | Nrf2 ARE act | IL2 activator
CC1CCC(NC(=O)COc2ccc(C(=O)c3ccccc3)cc2)CC1 (centres undefined) | 18µM* | -29% | 2% | 4% | 0% | 1
Cc1cc(C(=O)N/N=C/c2ccc([N+](=O)[O-])s2)n[nH]1 | u | -82% | 6% | u | -2% | -5
CNc1snc(C)c1C(=O)OCC(=O)c1ccc(Cl)cc1 | u | -8% | -8% | 3% | 6% | 0
O=C(NCCS(=O)(=O)N1CCN(c2ccc(F)cc2)CC1)C(c1ccccc1)c1ccccc1 | x | x | x | 4% | 4% | x
Cc1ccccc1CSc1nc2cccnc2n1Cc1ccc(C(=O)NC2CC2)cc1 | u | x | x | -7% | 6% | x
COc1ccc(Cl)cc1NC(=O)CSC1=NN2CCCC(=O)N=C2S1 | 23µM* | -37% | -6% | -13% | 2% | -1
Cc1ccc(S(=O)(=O)N2CCN(CC(=O)Nc3ccc(N4CCOCC4)cc3)CC2)cc1C | -3% | -9% | -6% | 1% | 0% | -2
c1ccc(CSc2nnc(-c3cccnc3)o2)cc1 | 10% | 7.9µM* | u | 4% | 5% | -1
COc1ccc(/C(C)=N/Nc2nccnc2Cl)cc1 | u | 4% | u | 0% | 14% | 0
O=C(COC(=O)c1ccccc1Oc1ccccc1)Nc1ccc(Br)cc1 | x | 0% | x | x | x | x
COc1ccc(CNC(=O)c2ccc(CNS(=O)(=O)c3ccc(F)cc3)cc2)cc1 | x | x | x | 17% | 0% | x
Cc1nc2c(-c3ccccc3)c(C)nn2c(C)c1CCC(=O)NCc1ccc(Cl)cc1 | 11% | 8% | x | -9% | 1% | x
COc1ccc(CNC(=O)c2cnc3sc4cc(OC)ccc4n3c2=O)cc1 | 5% | x | x | -2% | 0% | x
C=C1CCN(C(CC(C)C)C(=O)NCc2ccc(OC)cc2)S(=O)(=O)c2ccccc21 (centres undefined) | -10% | x | x | -5% | x | x
CCn1c(=N)n(CC(=O)c2ccco2)c2ccccc21 | -19% | 2%[1.84 µM] | -9% | -26% | 10µM* | -1
C=C[C@@H]1[C@@H](C)[C@H](C)C(=O)C([C@H](O)C(C)C)[C@@H]1C (some centres undefined) | 15% | x | x | 0% | x | x
CSc1ccc(-c2nnn(Cc3ccc(C)cc3)n2)cc1 | u | 10µM* | u | 0% | 5% | -1
CCOc1ccc(C(=O)Nc2ccc(-c3nc4ccccc4[nH]3)cc2)cc1[N+](=O)[O-] | 4% | 3.2µM*! | 4% | 5% | 2% | 0
Cc1ccc(NS(=O)(=O)c2cc3c(cc2N(C)C)CCC(=O)N3)cc1C | 13% | x | x | 2% | x | x
Cc1cccc(N2CCN(C(=O)CNC(=O)c3cccc([N+](=O)[O-])c3)CC2)c1C | 23µM* | -34% | -6% | -3% | 0% | -1
COc1cc(C=CC(=O)c2cc(OC)c(OC)c(OC)c2)cc(OC)c1OC | 23µM* | -91% | x | u | -3% | -1
O=C(NCc1cccs1)C(=O)NCC(c1ccco1)N1CCN(c2ccccc2F)CC1 (centres undefined) | 21µM* | -10% | -1% | 10% | 0% | -1
CCOC(=O)N1CCC(NC(=O)c2ccc3c(c2)N(Cc2ccc(C)cc2)CCS3)CC1 | -26% | 6% | 2% | -1% | 3% | -4
